Experimental data published in PubChem BioAssay AID1259416 (Broad Institute, 2018).
“And” between values parts separate entries of the source, which are not always exact repeats. Identical values can stand only once. The campaign covered roughly 69,000 compounds. About 2,600 (3.8%) were called active. Cut-off read from the data, not from the text of the source: active = activity change below about -70% (passing the limit was not always enough); inconclusive = no clear call, values can overlap the other calls. What follows is part of a selection rich in actives, with near analogues and random picks from the rest.

Assay: inhibitors of Toxoplasma growth in IFN-γ-primed hosts – cell-based, primary screen (AID 1259416);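 note: host cells are HeLa cells infected with Toxoplasma gondii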
Conditions: Toxoplasma gondii growth in IFN-gamma-treated host cells; stronger effect = lower value; concentration not given here

Compound	activity change, negative = inhibition
N#Cc1ccccc1SCc1ccccc1	27% (inactive)
N#C/C(=C\c1ccc(O)c(O)c1)C(=O)NCc1ccccc1	5.59% (inactive)
COCCN1CCO[C@@H]2CN(Cc3ccccc3F)C[C@@H]2C1	-4.47% (inactive)
COCc1cnc2n1CCN(C(=O)c1oc3ccccc3c1C)C2C (stereo unspecified)	1.32% (inactive)
CN1Cc2ccccc2CC2(CCN(Cc3ccsc3)CC2)C1=O	0.416% (inactive)
Cc1oc(C(C)(C)C)cc1C(=O)Nc1ccc(SCc2cccc(Cl)c2F)cc1	-75.3% (active)
CCCCCC(O)c1cccc(OCc2ccc3ccccc3n2)c1 (stereo unspecified)	74.5% (inactive) and 28.6% (inactive)
Cc1nc2c(c(=O)[nH]1)CCN(C(=O)c1c(-c3ccccc3Cl)noc1C)C2	11.4% (inactive)
O=C(O)C1CSC(C2CC=CCC2)N1 (stereo unspecified)	3.83% (inactive)
COc1ccc2c3c(n(C)c2c1)[C@H](CO)N(C(=O)Nc1cccc(F)c1)CC31CN(Cc2nccs2)C1	-24.3% (inactive)
CS(=O)(=O)N1CCO[C@H]2[C@@H](OCc3cccnc3)CC[C@H]21	37.3% (inactive)
Cc1ccccc1NC(=O)c1ccc2ccc(N3CCN(CC4CC4)CC3)n2c1	2.07% (inactive)
Cc1ccc(S(=O)(=O)Nc2cccc3c2O[C@H](CN(C)C(=O)Nc2ccc(C(F)(F)F)cc2)[C@@H](C)CN([C@@H](C)CO)C3=O)cc1	16.3% (inactive)
CC1Cc2ccccc2N1C(=O)CN1C(=O)COc2ccc(C(=O)c3cccs3)cc21 (stereo unspecified)	-43.3% (inactive)
Cc1ccccc1-c1nc2ccc(-n3cnnc3)cc2o1	-95.3% (active)
O=C(CCc1nc(-c2ccccn2)no1)N1CCC(CCc2ccccc2F)CC1	18.8% (inactive)
Cc1nc(-c2cccnc2)sc1C(=O)N(CCN(C)C)Cc1ccc2c(c1)OCO2	-47.1% (inactive)
O=C(Cn1c(C(=O)c2ccccc2)nc2ccccc21)c1ccc(Br)cc1	-103% (active)
CCCCc1ncc(CN2CCN(c3ccccc3OC)CC2C)[nH]1 (stereo unspecified)	-2.06% (inactive)
COC1C2CCC1N(C(=O)COc1ccccc1C)CCO2 (stereo unspecified)	-5.26% (inactive)
Cc1nn(-c2ccccc2)c(C)c1-c1ccnc(NCc2cnc3ccccn23)n1	-82.8% (active)
CNC[C@H]1OCCCC[C@@H](C)Oc2ccc(NS(=O)(=O)c3ccc(F)cc3)cc2C(=O)N([C@H](C)CO)C[C@H]1C	193% (inactive)
C=CCn1cc(-c2c(-c3ccccc3)ncn2CCc2ccccn2)cn1	-1.4% (inactive)

Compound	activity change, negative = inhibition
COc1ccc(NS(=O)(=O)c2cc3c4c(c2)CCC(=O)N4CCC3)cc1OC	2.51% (inactive)
Cc1[nH]c2ccccc2c1Sc1ccc(Cl)cc1	-55.7% (inactive)
CCC(C)N(Cc1ccncc1)C(=O)Cc1nc(C)sc1C (stereo unspecified)	46% (inactive)
Cc1ccc(CC(=O)c2cccnc2)cc1	14% (inactive)
O=C(Cc1ccc(F)cc1)N1CC[C@@H](O)[C@@H]1Cc1ccccc1	-30.4% (inactive)
COc1ccc(NC(=O)c2cc3c(s2)CCN3C(=O)C2CC2)cc1	23.2% (inactive)
Cc1ccc(-c2ccccc2-n2cnnc2)o1	-6.57% (inactive)
C[C@@H]1CN([C@@H](C)CO)S(=O)(=O)c2ccc(C#Cc3cccc(F)c3)cc2O[C@H]1CN(C)S(=O)(=O)c1cn(C)cn1	-31.1% (inactive)
Cc1ccc(NC(=O)CC(=O)N2CCCC(c3nc(CC(C)C)no3)C2)cc1 (stereo unspecified)	25% (inactive)
CCOc1ccc(C2c3[nH]c4ccccc4c3CCN2C(=O)C2CC2)cc1 (stereo unspecified)	-34.9% (inactive)
Cc1ccc(C(=O)NC(=S)Nc2cccc(NC(=O)c3ccccc3)c2)cc1C	-63.6% (inactive)
CC1(C)CC(=O)c2cnc3cc(-c4ccccc4)nn3c2C1	-86.8% (active)
COCCCNC(=O)c1nc(Nc2ccc(F)cc2)c2ccccc2n1	-29% (inactive)
Cc1ccc(Nc2nc(C(=O)Nc3ccc(Cl)cc3F)nc3ccccc23)cc1	4.67% (inactive)
COc1ccc(C(=O)N2CC(C(=O)N3CCOCC3)C3(CCOCC3)C2)cc1 (stereo unspecified)	2.42% (inactive)
CC(Cc1ccco1)NC(=O)c1nc(Nc2ccccc2)c2ccccc2n1 (stereo unspecified)	-47% (inactive)
COc1cc(OC)c(Nc2nc(-c3nnc(-c4ccccc4)o3)nc3ccccc23)cc1Cl	268% (inactive)
CC(C)(O)c1cn(C2CCN(C(=O)CCc3ccncc3)CC2)nn1	5.1% (inactive)
O=C(O)CCC(=O)N1CC2CCC(C1)N2C(=O)c1ccco1	61.2% (inactive)
CC(C)C(=O)NS(=O)(=O)c1ccc(NC(=O)c2ccccc2)cc1	5.8% (inactive)
O=C(Nc1cccc(Cl)c1)c1c(O)c2cccnc2n(-c2ccc(F)cc2)c1=O	195% (inactive)
Cc1cc(C)nc(N2CCN(c3c4c(nc5c(-c6ccccc6)c(C)nn35)CCC4)CC2)n1	-75.6% (active)
O=C1c2ccccc2C(=O)C1c1ccccc1	-11.2% (inactive) and 19.1% (inactive)

Compound	activity change, negative = inhibition
CC(C)(C)c1ccc(C(=O)NC(=S)Nc2ccc(N3CCCCC3)cc2)cc1	-87.8% (active)
c1ccc(N2CCC3(COCCN(c4ncccn4)C3)C2)nc1 (stereo unspecified)	-3.03% (inactive)
CC1CCCN(C(=O)CCNc2c(-c3ccc(F)cc3)nc3cnccn23)C1 (stereo unspecified)	229% (inactive)
CN(Cc1noc(C2CCC2)n1)Cc1ncccc1C(=O)O	-0.548% (inactive)
NCC(=O)CCC(=O)OCc1ccccc1	9.17% (inactive)
Clc1cccnc1-c1cccc2[nH]ccc12	9.34% (inactive)
Cc1cccc(C)c1-c1c(-c2ccccc2)ncn1CCCCN	-13.6% (inactive)
CCc1ccccc1NC(=O)c1nnn(Cc2nc(-c3ccccc3C)oc2C)c1C	-107% (active)
COc1ccc(NC(=O)c2cccc(CN3C[C@@H](C)O[C@@H](C)C3)c2)cc1	26.7% (inactive)
Cc1cc(C)cc(NC(=O)CN2C(=O)CCc3cc(S(=O)(=O)N4CCOCC4)ccc32)c1	24.4% (inactive)
COC(=O)c1cc2n(n1)CCCN(C(=O)COc1ncnc3ccccc13)C2	2.6% (inactive)
COc1ncc(-c2cccc(C(C)N3CCCC3)c2)c(OC)n1 (stereo unspecified)	-10.7% (inactive)
Cc1ccc(C23CC4CC(CC(CN)(C4)C2)C3)cc1C	-89.5% (active)
COc1ccc(CN2C(=O)CO[C@H]3CN(C(=O)NC4CC4)C[C@@H]32)cc1	15.8% (inactive)
COc1ccccc1C(=O)Nc1ccc(N2CCN(C)CC2)cc1	-6.5% (inactive)
C[C@H]1CN([C@@H](C)CO)S(=O)(=O)c2ccc(C#CC3(O)CCCC3)cc2O[C@@H]1CN(C)C(=O)Nc1cccc(F)c1	-69.9% (inactive)
CCN1C(=O)[C@H]2CN(c3ncccn3)C[C@@H]2C12CCN(S(=O)(=O)CC(C)C)CC2	-13.4% (inactive)
CN(n1cnc2ccccc2c1=O)S(=O)(=O)c1cc(Cl)sc1Cl	-76.6% (active)
COc1ccccc1C(=O)NCCc1csc(-c2ccc(Cl)cc2)n1	-74% (active)
O=C(O)CSc1nnc(-c2ccn[nH]2)n1-c1ccccc1Cl	55.4% (inactive)
C[C@H]1CN([C@@H](C)CO)C(=O)c2cccc(NC(=O)C3CCOCC3)c2O[C@@H]1CN(C)C(=O)Nc1cccc2ccccc12	5.47% (inactive)
COc1cccc(-c2nc(C)c(-c3ccc(SCc4cccc5ccccc45)nn3)s2)c1	-1.38% (inactive)
O=C(CC1CC1)N1CC[C@@H]2[C@H](CO)Nc3ccc(-c4ccc(F)cc4)cc3[C@@H]21	-30.6% (inactive)

Compound	activity change, negative = inhibition
CC(C)C(=O)Nc1cccnc1-c1ccc(C(C)N2CCOCC2)cc1 (stereo unspecified)	0.361% (inactive)
COc1ccccc1CN1[C@@H]2CNC[C@H]1C2c1ccc(-c2cccc(C#N)c2)cc1 (stereo partly specified)	-25.9% (inactive) and -32% (inactive)
C[C@H](CO)N1C[C@H](C)[C@@H](CN(C)Cc2ccncc2)OCCCC[C@H](C)Oc2ccc(NS(=O)(=O)c3ccc(Cl)cc3)cc2C1=O	-94.1% (active)
CCc1nnc(CN(CC)C(=O)c2cccc(-c3ccc(C)o3)c2)o1	0.889% (inactive)
C[C@@H]1CN([C@H](C)CO)C(=O)c2cc(NS(=O)(=O)c3ccccc3)ccc2O[C@@H](C)CCCCO[C@H]1CN(C)C(=O)C1CCCCC1	-116% (active)
Cc1ccc(Cl)cc1NC(=O)CN1C(=O)CCc2cc(S(=O)(=O)N3CCCCC3)ccc21	0.0244% (inactive)
CCC(NC(=O)CCn1c(C)cc2ccccc21)c1cccnc1 (stereo unspecified)	0.306% (inactive)
CC(C)Cc1cc(C(=O)N2CCCC3(CN(C)C(=O)O3)C2)on1 (stereo unspecified)	3.84% (inactive)
CN(C)C(=O)C[C@]12COC[C@H]1CN(Cc1ccc3ccccc3n1)C2	-5.46% (inactive)
O=C(Cn1ncc2ccccc2c1=O)NCc1cc(Cl)c2c(c1)OCCCO2	23% (inactive)
COc1cc(/C=C/CN2CCC3(CC2)c2ccccc2[C@@H](NC(=O)C(C)C)[C@@H]3OC)ccc1O	12.6% (inactive)
Cc1cc(-c2cccc(O)c2)nc(-c2ccccc2O)n1	-20% (inactive)
CC(C)CN1CC[C@H]2[C@H](CC1)S(=O)(=O)CCN2C(=O)c1ccccc1	3.93% (inactive)
O=C1CCc2cc(NC(=O)c3cc(-c4ccccc4)nc4ccccc34)ccc2N1	-32.2% (inactive)
O=C(NCCc1csc(-c2ccccc2)n1)c1ccccc1F	455% (inactive)
CCn1c(-c2cc(NC(=O)c3ccncc3)n[nH]2)cc2ccccc21	-91% (active)
Cc1cccc(C2c3[nH]c4ccccc4c3CCN2C(=O)C(=O)CCc2ccccc2)n1 (stereo unspecified)	-13.8% (inactive)
C[C@@H]1CCCCO[C@H](CN(C)C(=O)CCCN(C)C)[C@H](C)CN([C@@H](C)CO)C(=O)c2cc(NS(=O)(=O)c3ccc(Cl)cc3)ccc2O1	-84.8% (active)
CN(C[C@@H]1[C@H](c2ccccc2)[C@@H](CO)N1Cc1ccccn1)S(C)(=O)=O	2.44% (inactive)
Cc1ncc(C(=O)NCCCn2ccc3ccccc32)c(C)n1	2.92% (inactive)
CCCn1cc(S(=O)(=O)NCC2CCC(c3ccc(C(N)=O)c(C)n3)CC2)c(C)n1 (stereo unspecified)	19.4% (inactive)
Nc1cc(C(F)(F)F)c(-c2cc(N3CCOCC3)nc(N3CCOCC3)n2)cn1	-74.6% (active)
